Source: the supplement of paper PMC11417369
± gives the standard deviation of the averaged measurements. The full ranking holds about 25,000 sequences; the median of “ln(normalized median fluorescence intensity)” is about 8.6, and the highest 2% start at about 10. The sample holds the highest values, similar sequences and a random draw of the others, so the mix is not that of the screen.

The sequences below were run on PfAP2-EXP AP2 domain (GST-tagged) (assay: gcPBM binding intensity (ln(normalized median fluorescence intensity)); higher = stronger DNA binding).
Outline: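 An Agilent 4 × 180k array of primer-extended double-stranded 36-bp intergenic genomic probes, with negative controls, was incubated for 1 h with GST-tagged P. falciparum DNA-binding domains expressed in E. coli. Alexa488 anti-GST antibody detected bound protein, scanned at 488 nm. Binding intensity is the highest Masliner-normalised natural-log median intensity across replicate spots of either probe orientation.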

Sequence	gcPBM binding intensity (ln)
TTTTTTTTTTTTGAAGTGCATTACTTTTTTTGTATT [GTGCAC_site9811]	8.5 ± 0.23
ATATATCATGAACCTTGTACGTATATATATATATAT [XGTACX_site239]	10.2 ± 0.23
ATATATATATATAATAGTACATATATTTTGAAAGAT [XGTACX_site5800]	9.75 ± 0.27
ATATAAATAAAGAAATATATATATATATATATATAT [GTGCAC_negctrl_site668]	10.2 ± 0.88
ATTACAAATATAATATGTACTTAAATATAATTAAAA [XGTACX_site7038]	8.17 ± 0.34
TGTATTATATATGTGTGTACATATTTTTTTTTTTTT [XGTACX_site3351]	8.47 ± 0.34
TACAAAAAAATAAATAATAAAAAAAAATATATATAA [XGTACX_negctrl_site344]	8.38 ± 0.38
TATTAAAATATTTATACACACATAATTTTGATAAAT [CACACA_site4486]	8.19 ± 0.43
TTTTATGTTCTTAATGCACACTTATAAGTATCTTAT [CACACA_site4895]	9.07 ± 0.21
TATATATATATATATACACACATATATATAAATATA [CACACA_site2035]	10.2 ± 0.26
TATTTTGTATTCATTTGTCACATATAATAGATAGGA [TGCATGCA_negctrl_site9]	8.69 ± 0.32
TACATATACAGACACACACACACACCCCCACAAAAA [CACACA_site495]	9.88 ± 0.52
TTACTACTATATTATACACACATATATATATATATA [CACACA_site2621]	10.3 ± 0.23
AAAAAAAAAAAAAAAAAAAAAAAAATATATATATAT [CACACA_negctrl_site436]	10 ± 0.31
ATATTAATTCGTTTTGTACACACATAATGAATAATT [CACACA_site8701]	8.43 ± 0.24
ATATATATATATATATATATAATTTTTTTTGTTTTT [TGCATGCA_negctrl_site453]	10.3 ± 0.3
ATAAATAAGATATATACACACATATCTATACATATT [CACACA_site6369]	8.28 ± 0.49
TTTTTTAAATGTATTAAAATTATATATATATATATA [GTGCAC_negctrl_site570]	10.2 ± 0.25
TATATGACAAGATAAAGTACAAATTTGTATATATAT [XGTACX_site3027]	8.97 ± 0.25

Sequence	gcPBM binding intensity (ln)
TAATTTTTTTTTTTTTTTTTTTTTTTTTTTTTCCTT [CACACA_negctrl_site1095]	7.8 ± 0.61
ACAAATAAGTTTTATACACACATATAAGTAAATACA [CACACA_site4157]	8.57 ± 0.29
AATAAGTTATTATTTTGTACACATAAATAATACGTT [XGTACX_site814]	8.32 ± 0.3
TCTTGTCTACCTTGTATTTAATATTTACATATATAA [TGCATGCA_negctrl_site320]	8.95 ± 0.4
TGCTACATTTTATGTACACACATATACAGATATATA [CACACA_site4646]	8.42 ± 0.26
TATATACATAAACACACACACACATATATATATATA [CACACA_site8707]	10.2 ± 0.29
AAACATATATACATATGTACATATATACATATATGT [XGTACX_site5779]	8.4 ± 0.26
TACACATACAGACATACACACATACACATATACACA [CACACA_site6918]	8.66 ± 0.38
TATATATATATATATTGTACTTATGTTTATATTCAT [XGTACX_site6258]	10.1 ± 0.2
TAAAAAAAAAAAATGTGTACATATTATATATATCTT [XGTACX_site2615]	8.22 ± 0.3
TAAAAAAAAAAAAAAAGTACACACATACATATAAAT [XGTACX_site3752]	8.61 ± 0.44
TTCTATATATTTGGAAGTACATTATATTTATTTTTT [XGTACX_site3172]	8.44 ± 0.33
AATATAATATAAGGATCACACACAAACACCCATATA [CACACA_site8084]	8.91 ± 0.61
AGAATAAAAAGGAACACACACACACGCATATAAATA [CACACA_site7659]	9.01 ± 0.55
ATGTAAGTTGTGCATTCACACACATATATATATATA [CACACA_site9086]	10.2 ± 0.2
CAACACTTAGATTTTAAGTTCACTGGTTAATATATA [CACACA_negctrl_site707]	8.12 ± 0.4
ATATATATATATATATGTACATAAACATATATATAT [XGTACX_site1064]	10.2 ± 0.21
AGGAAAAAAGAAAAAACACACATAAATATATATATA [CACACA_site3085]	9.64 ± 0.23
ATTTATATTCCAATATGTACATATTTTCGTATAACC [XGTACX_site8507]	8.88 ± 0.35

Sequence	gcPBM binding intensity (ln)
TTTTTTTTTTTTGTCACACATATATTTGTATTTATA [CACACA_site5234]	8.58 ± 0.38
CACAAGAAAGTTCACACACACACATATATATATATA [CACACA_site6009]	10.2 ± 0.18
TAATATTCAATTATACGTACACATATATATATATAT [XGTACX_site4245]	10.2 ± 0.2
TCTTAAGGAAAAGAGTGTACAGAAATTTTTATTAAC [XGTACX_site6139]	8.67 ± 0.48
GTGAAATTATATTTTTGTACATATATTATATATTAT [XGTACX_site3387]	8.52 ± 0.32
ATATATATATATATATGTACATATTTTTAATTATAA [XGTACX_site7444]	9.86 ± 0.13
TTTCTTTTTATATTCACACATAAATATATATATATA [CACACA_site6053]	9.81 ± 0.28
ATATATATATATATATGTACTTAAAAAATATATACA [XGTACX_site8952]	10.2 ± 0.53
TAATTTAAAAATTCCTGTACTCAGTTTTTTCTATTT [XGTACX_site4961]	8.48 ± 0.39
GCACAACATATATTATCACACACATATATATATATA [CACACA_site8619]	10.3 ± 0.18
AATCAAAACATTAAAAAGAAAAAATATATATATATA [CACACA_negctrl_site366]	10.2 ± 0.26
AACCAAATTTCACCATGTACATATTGATAAATATAT [XGTACX_site1374]	8.7 ± 0.34
AATACGAAGGATAAGAGTACTAATTAAATAAATGAA [XGTACX_site523]	8.96 ± 0.28
ACATATATATAAAGGTGTACACATATATATATATAT [XGTACX_site4779]	10.2 ± 0.71
ATATATATATATATATGTACTGAATAAAGAACAAAA [XGTACX_site5400]	10.1 ± 0.42
ATATTTTGTTATGAAACACACACATATATATATATA [CACACA_site9216]	10.1 ± 0.16
TCAACAAAATTGAAGGAACACACATACATATATATA [CACACA_site7940]	8.87 ± 0.23
TATGTATAAAAATAATGTACAAAATATATTATATGT [XGTACX_site2794]	8.69 ± 0.33
AGTGTGCTCAGCTTAGCACAAATTGGAATACCATGT [CACACA_negctrl_site367]	8.63 ± 0.4
